# HT1080NT lethal: kills 2HG-producing HT-1080-NT fibrosarcoma cells; HT-1080-NT fibrosarcoma viability, CellTiter-Glo ATP luminescence, 48 h; Potency, µM (top dose mostly 46.1 µM), for inactives: at the top dose activity, negative = less viability, hits mostly cytotoxic; 1.6% of 360,000 active; AID 686970;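 further: NT is the 2HG producing partner of a matched IDH1 knockdown line; potency means the concentration at half of the fitted maximal effect; 0% = DMSO-treated cells and -100% = media-only wells without cells; nearly all actives have a fitted effect of over 55% in size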
#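 Fibrosarcoma NT cells, 750 per well in 5% FBS RPMI, were exposed to compound for 48 hours. Viability: CellTiter-Glo luminescence.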
# IL1B secr inh: inflammasome signaling inhibition, IL-1 beta readout | 4.7% of 360,000 active | THP-1 LPS/ATP IL-1B secretion, AlphaLISA, 16 h; hits give low values | AID 743279 | activity change, % at 57.5 µM; in the data active means activity change below about -50%; inconclusive means mostly about -30% to -49%
#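 THP-1 cells pretreated 1 hr with compounds (up to 57.5 uM final), then stimulated with LPS (250 ng/mL final) plus ATP (1.25 mM final); secreted IL-1B measured by AlphaLISA after 16 hr, decreased signal indicating inhibition.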
# DT40 TDP1 no CPT: qHTS for Inhibitors of human tyrosyl-DNA phosphodiesterase 1 (TDP1): qHTS in cells in absence of CPT. DT40 Tdp1-/- hTDP1 cells, no CPT, ATP luminescence, 48 h. Potency, µM (titrated, usually from 46.2 µM), without a hit: at the highest dose activity change, negative = growth inhibition, usual class: inhibitors. 15% of 420,000 active; further: potency means the concentration at half of the fitted maximal effect; nearly all actives have a fitted effect of over 55% in size
#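 Chicken DT40 Tdp1-/- cells complemented with human TDP1, screened without camptothecin (DMSO vehicle only), 400 cells/well. Compounds pin-transferred, cells incubated at 37 °C for at least 48 hr. Growth read as ATP-dependent luminescence (CellTiter-Glo, 30 min at RT).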
# TDP1 cell CPT: DT40-hTDP1 cell growth loss with CPT. 12% of 420,000 active. Potency, µM (titrated, usually from 46.2 µM), inactives show top-dose activity change, negative = growth inhibition, actives largely listed as inhibitors. chicken DT40 Tdp1-/-;hTDP1 cells + 20 nM CPT, ATP luminescence, 48 h; further: potency means the concentration at half of the fitted maximal effect; nearly all actives have a fitted effect of over 55% in size
#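 Chicken DT40 Tdp1-/- cells complemented with human TDP1, 400 cells/well, exposed to compounds plus 20 nM camptothecin for at least 48 h at 37 C; viability read as ATP content by CellTiter-Glo luminescence.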
# ALOX12 inh: ALOX12 (human) lipoxygenase inhibition. P18054. purified 12hLO, xylenol orange hydroperoxide absorbance. Potency, µM (series often up to 108 µM), for the others: at the highest dose activity change, negative = inhibition, most hits filed as inhibitors. 1.1% of 580,000 active. AID 1671190; further: potency means the concentration at half of the fitted maximal effect
# Target sequence (P18054 whole entry, looked up): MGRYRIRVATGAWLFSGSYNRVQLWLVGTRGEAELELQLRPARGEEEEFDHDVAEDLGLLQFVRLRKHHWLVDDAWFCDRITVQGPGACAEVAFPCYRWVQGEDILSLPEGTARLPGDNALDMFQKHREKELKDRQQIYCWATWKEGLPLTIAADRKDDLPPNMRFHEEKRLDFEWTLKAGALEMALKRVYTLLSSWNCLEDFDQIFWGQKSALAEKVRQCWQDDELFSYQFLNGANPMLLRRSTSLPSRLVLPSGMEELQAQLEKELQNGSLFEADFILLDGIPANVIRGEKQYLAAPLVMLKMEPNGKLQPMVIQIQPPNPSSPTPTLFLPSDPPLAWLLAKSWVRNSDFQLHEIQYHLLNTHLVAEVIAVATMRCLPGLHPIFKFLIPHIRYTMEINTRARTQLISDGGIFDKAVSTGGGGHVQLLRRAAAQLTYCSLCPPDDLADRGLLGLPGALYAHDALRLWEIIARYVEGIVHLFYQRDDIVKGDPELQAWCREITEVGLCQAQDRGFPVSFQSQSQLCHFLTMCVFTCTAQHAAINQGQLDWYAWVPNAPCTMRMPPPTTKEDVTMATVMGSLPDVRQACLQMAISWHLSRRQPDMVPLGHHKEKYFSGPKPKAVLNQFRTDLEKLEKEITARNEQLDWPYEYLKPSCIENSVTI
#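 Hydroperoxide product was detected by ferrous iron/xylenol orange as the 573 to 405 nm absorbance ratio. Arachidonic acid at 40 uM (final) was turned over for 30 min at room temperature by 150 nM human 12hLO, pH 7.0 Hepes buffer, after 15 min compound preincubation.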
# HT1080 IDH1KD tx: toxicity to HT-1080 IDH1 knockdown cells (counter line) | HT-1080 IDH1 knockdown viability, ATP luminescence, 48 h | AID 686971 | Potency, µM (top dose mostly 46.1 µM), without a hit: top-dose activity, negative = toxicity, actives largely listed as cytotoxic | 2% of 360,000 active;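 further: potency means the concentration at half of the fitted maximal effect; 0% = DMSO wells and -100% = cell-free medium wells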
#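 Viability of IDH1-knockdown HT-1080 fibrosarcoma cells was assessed by CellTiter-Glo after 48 h at 37 °C with titrated compound; concentration-effect curves were classified by fit quality and response size.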
# An asterisk follows results filed as active; u = inconclusive; x = no result given; [ ] = another dose, or the depositor's remark. Only a selection was taken, and hits are over-represented in it overall. Unless noted, the call rests on the fitted dose curve; in most records, active means well fitted curve in the direction sought with a large enough effect; inconclusive means small, poorly fitted or top-dose-only effect, or another doubt; inactive means no such curve, though single readings can be large; an effect the other way counts as inactive or inconclusive. Unless noted, on the % scale 0 is the no-effect control and ±100 the full control effect.
SMILES,HT1080NT lethal,IL1B secr inh,DT40 TDP1 no CPT,TDP1 cell CPT,ALOX12 inh,HT1080 IDH1KD tx
CCC12CN3CC(C)(CN(C1)C3c1c[nH]c3ccccc13)C2=O (stereo not drawn),x,x,23µM*,u,5%,x
Cc1cc(OC2CNC2)ccc1F,x,x,x,x,9%[12.5 µM],x
O=C(Cn1nc(N2CCN(c3ccccc3)CC2)ccc1=O)NCc1cccc(Cl)c1,x,x,u,u,-3%,x
Cc1cc(=O)[nH]c(N=N/C(=N/Nc2ccccc2C)c2ccccc2)n1,u,161,5.2µM*,4.6µM*,3%,u
CCCN(CCC)c1nc(N(CCC)CCC)[nH]c(=O)n1,u,13,18µM*,23µM*,-9%,3%
COc1ccc2[nH]cc(CCNc3ncncc3-c3cccc(C#N)c3)c2c1,x,x,u,0.0046µM*,-5%,x
O=C(Cn1ccc2ccccc21)NCc1ccccc1Cl,x,x,x,x,-1%,x
O=C(NCC1(c2ccccc2)CCC1)c1cc2ccccc2oc1=O,x,x,x,x,36%,x
COc1cc(NC(=O)Nc2nnc(N3CCCCCC3)s2)cc(OC)c1,x,x,16µM*,23µM*,-21%,x
COc1ccc(C(=O)Nc2ccc3nc(SCC(=O)N4CCOCC4)sc3c2)cc1,x,x,u,u,-13%,x
O=C(N/N=C/c1cc([N+](=O)[O-])cc([N+](=O)[O-])c1O)/C(=C\c1cccs1)NC(=O)c1ccccc1,1%,7,5%,-2%,16µM*,16%
c1coc(C2Nc3ccccc3C3OCCC23)c1 (stereo not drawn),3%,8,-5%,3%,83%,5%
O=C(NCc1ccc(Cl)cc1)C1CCCN(c2ncnc3onc(-c4ccc(F)cc4)c23)C1 (stereo not drawn),x,x,23µM*,21µM*,-10%,x
O=C(CCC1CCCCC1)N(c1ccc(Br)cc1)C1C=CS(=O)(=O)C1 (stereo not drawn),x,x,x,x,-23%,x
CC(C)(C)c1nnc2sc(SCC(=O)NCc3ccco3)nn2c1=O,0%,7,-6%,-18%,-6%,2%
Cc1cccc(NC(=O)CSc2nnc(-c3ccco3)c(-c3ccco3)n2)c1,-5%,-94*,18µM*,u,u,-8%
Cc1ccc(C)c(-c2cc(C(=O)NCc3cccs3)c3ccccc3n2)c1,-17%,-10,u,u,9%,-26%
CC(=O)N(C)c1ccc(NC(=O)Cn2c(C)cc3ccccc32)cc1,x,x,x,x,8%,x
CCC1(C)Cc2c(sc3nnn(Cc4ccccc4Cl)c(=O)c23)CO1 (stereo not drawn),11%,-20,16µM*,u,0%,-3%
COc1ccc2c(C)c(CCC(=O)NCCCN3CCOCC3)c(=O)oc2c1,x,x,x,x,-2%,x
Cc1ccc2c(c1)N(C(=O)N1CCC(C(=O)Nc3cccc(F)c3)CC1)CCO2,x,x,18µM*,u,2%,x
Cc1cccc2sc(NNC(=O)c3ccc4c(c3)OCCO4)nc12,-11%,-3,u,u,u,-3%
COc1ccc(NC(=O)CN2CCN(CC(=O)Nc3ccccc3Cl)CC2)cc1Cl,-1%,-51*,12µM*,15µM*,0%,-1%
C[C@@H]1CN(c2cnc3ccccc3n2)CC[C@@]1(O)C1CCC1,x,x,x,x,-27%,x
S=c1[nH]c(-c2ccccc2)cn1-c1ccccc1,0%,-12,3%,8%,u,16%
SMILES,HT1080NT lethal,IL1B secr inh,DT40 TDP1 no CPT,TDP1 cell CPT,ALOX12 inh,HT1080 IDH1KD tx
O=C(COC(=O)c1cc(=O)c2ccccc2o1)Nc1cc(C(F)(F)F)ccc1Cl,x,x,x,x,-8%,x
COc1ccc(C(=O)C2CCCN(C(=O)c3cccc(Cn4cccn4)c3)C2)cc1F (stereo not drawn),-10%,-17,u,u,0%,-1%
COc1ccccc1NS(=O)(=O)c1ccc(NC(=O)Cc2cccs2)cc1,-7%,0,u,u,-4%,-8%
COc1ccc(CNc2ncnc3c2[nH]c2ccccc23)cc1,16µM*,-108*,5.8µM*,10µM*,0%,21µM*
O=C(Nc1cccc(Cl)c1Cl)c1csc([C@H]2C[C@H](O)[C@@H](CO)O2)n1,1%,-23,u,15µM*,-22%,20%
COc1cccc(NC(=O)CN(C)C(=O)c2ccc3[nH]c4c(c3c2)CC(C)CC4)c1 (stereo not drawn),-7%,u,u,u,0%,-20%
CCC(C)c1ccc(NC(=O)c2nccnc2N)cc1 (stereo not drawn),x,x,x,x,-3%,x
Cc1ccc(OCC(=O)Nc2ccc3nc(SCC(=O)N4CCOCC4)sc3c2)cc1,x,x,21µM*,u,0%,x
CC(=NNC(=S)N1CC2CCC(CC2)C1)c1ccncn1,16µM*,0,0.029µM*,0.037µM*,u,u
CC(Sc1nncn1C)C(=O)Nc1nnc(-c2ccccc2)s1 (stereo not drawn),14%,-26,0%,0%,2%[57.4 µM],8%
O=C(COc1ccc(Cl)cc1Br)NCC(c1ccco1)N1CCCC1 (stereo not drawn),-10%,-3,18µM*,u,328%,-13%
O=C(CCCc1c[nH]c2ccccc12)NCCc1c[nH]c2ccccc12,-20%,u,16µM*,u,-3%,-21%
CC(c1nc2ccccc2[nH]1)n1c(-c2ccncc2)nc2ccccc21 (stereo not drawn),24%,13,-7%,-11%,7%,21%
CC(C)c1ccc(C(=O)NC[C@@H]2CC[C@H]3C[C@@H]2C3(C)C)cc1,x,x,x,x,28%[176 µM],x
COc1ccc(/C(O)=C2\C(=O)C(=O)NC2c2ccc(Cl)cc2)cc1F (stereo not drawn),x,x,x,x,11µM*,x
CC(C)(C)NC(=O)C[C@H]1C[C@H](C(=O)N2CCCCC2)[C@@]2(CCc3ccccc3)c3[nH]c4cc(-c5ccco5)ccc4c3CCN2C1=O,-5%,0,23µM*,18µM*,u,-5%
COc1cccc(-c2nn(-c3ccccc3)c(OC(C)=O)c2-c2ccc(NC(=O)c3ccco3)cc2)c1,x,x,x,x,21%,x
c1csc(CNc2ncncc2-c2ccc3c(c2)OCO3)c1,x,x,u,u,28µM*,x
O=S(=O)(c1ccccc1)c1nc(-c2ccco2)oc1N1CCCCC1,0%,15,u,1%,u,-3%
COc1ccc([C@H]2CC(=O)C=C(c3ccc(Cl)c(Cl)c3)C2)cc1,-15%,u,-8%,-25%,-4%,-28%
